Key:
Assay in all cases: yeast three-hybrid, YBZ-1, SC-Leu-His + 0.5 mM 3-AT, 4 days
Settings in all cases: tags: N-Gal4 AD-HA kept; label: inside an RPR1-promoter hybrid RNA with tandem MS2 sites; ssRNA
PUM1 PUF domain R3-RIS = PUM1 PUF domain R3-RIS (Homo sapiens, UniProt Q14671 828-1176, C935R;R936I;Q939S)
Outline: (§1)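 The interaction score is the logarithmic change in variant frequency from input to selection. It uses log2, with a pseudocount of 1 for absent variants, and frequencies came from PCR-amplified, Illumina-sequenced repeat regions. The libraries were Pumilio-1 PUF domains randomized at the three base-contacting residues per repeat, co-expressed with matching RNA elements in strain YBZ-1 (LexA–MS2 coat fusion, HIS3 reporter). Plating lasted four days on SC-Leu (input) or SC-Leu-His + 0.5 mM 3-AT (selection).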

PUM1 PUF domain R5-DHA = PUM1 PUF domain R5-DHA (Homo sapiens, UniProt Q14671 828-1176, C1007D;R1008H;Q1011A)
Outline: as §1

PUM1 PUF domain R6-VFA = target: T1, PUM1 PUF domain R6-VFA (Homo sapiens, UniProt Q14671 828-1176, N1043V;Y1044F;Q1047A)
T1 sequence: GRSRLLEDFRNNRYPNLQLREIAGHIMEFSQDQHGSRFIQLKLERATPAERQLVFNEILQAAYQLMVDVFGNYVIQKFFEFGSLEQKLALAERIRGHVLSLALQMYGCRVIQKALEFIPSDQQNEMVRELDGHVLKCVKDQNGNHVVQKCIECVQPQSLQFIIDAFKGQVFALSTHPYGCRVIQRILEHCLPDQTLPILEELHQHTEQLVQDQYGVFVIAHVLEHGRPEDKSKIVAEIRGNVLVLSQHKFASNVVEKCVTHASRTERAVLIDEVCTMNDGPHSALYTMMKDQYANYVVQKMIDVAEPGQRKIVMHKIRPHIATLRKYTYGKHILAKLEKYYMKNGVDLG
Outline: as §1

PUM1 PUF domain R4-HRG = PUM1 PUF domain R4-HRG (Homo sapiens, UniProt Q14671 828-1176, N971H;H972R;Q975G)
Outline: as §1

PUM1 PUF domain R4-NNW = PUM1 PUF domain R4-NNW (Homo sapiens, UniProt Q14671 828-1176, H972N;Q975W)
Outline: as §1

PUM1 PUF domain R5-AKR = PUM1 PUF domain R5-AKR (Homo sapiens, UniProt Q14671 828-1176, C1007A;R1008K;Q1011R)
Outline: as §1

PUM1 PUF domain R8-RNR = PUM1 PUF domain R8-RNR (Homo sapiens, UniProt Q14671 828-1176, N1122R;Y1123N;Q1126R)
Outline: as §1

PUM1 PUF domain R8-RFG = PUM1 PUF domain R8-RFG (Homo sapiens, UniProt Q14671 828-1176, N1122R;Y1123F;Q1126G)
Outline: as §1

PUM1 PUF domain R8-PFW = PUM1 PUF domain R8-PFW (Homo sapiens, UniProt Q14671 828-1176, N1122P;Y1123F;Q1126W)
Outline: as §1

PUM1 PUF domain R8-THR = PUM1 PUF domain R8-THR (Homo sapiens, UniProt Q14671 828-1176, N1122T;Y1123H;Q1126R)
Outline: as §1

How did the binding signal (PUM1 PUF domain R3-RIS) turn out when “GGCUAGAACUAGUGGAUCCCCCGGCGCCCGGCGGCUCGAGCCCGGGUAAGUGUAAUUAGUCUGCAUGCCGCCGGGCGCCAUGCCUGCAGGUCGACUCUAGAAAACAUG” was run?
The binding signal was 3.36 log2 enrichment (interaction score).

For “GGCUAGAACUAGUGGAUCCCCCGGCGCCCGGCGGCUCGAGCCCGGGUAAGUGUAAGUAGUCUGCAUGCCGCCGGGCGCCAUGCCUGCAGGUCGACUCUAGAAAACAUG”, which binding signal (PUM1 PUF domain R3-RIS) is on record?
The binding signal was 3.17 log2 enrichment (interaction score).

“GGCUAGAACUAGUGGAUCCCCCGGCGCCCGGCGGCUCGAGCCCGGGUAAGUGUUAAUAGUCUGCAUGCCGCCGGGCGCCAUGCCUGCAGGUCGACUCUAGAAAACAUG” was tested. Which binding signal (PUM1 PUF domain R5-DHA) did it give?
The binding signal was 4.01 log2 enrichment (interaction score).

How did the binding signal (PUM1 PUF domain R6-VFA) turn out when “GGCUAGAACUAGUGGAUCCCCCGGCGCCCGGCGGCUCGAGCCCGGGUAAGUGAAAAUAGUCUGCAUGCCGCCGGGCGCCAUGCCUGCAGGUCGACUCUAGAAAACAUG” was run?
The binding signal was 6.94 log2 enrichment (interaction score).

For “GGCUAGAACUAGUGGAUCCCCCGGCGCCCGGCGGCUCGAGCCCGGGUAAGUGUACAUAGUCUGCAUGCCGCCGGGCGCCAUGCCUGCAGGUCGACUCUAGAAAACAUG”, which binding signal (PUM1 PUF domain R4-HRG) is on record?
Its binding signal is 2.09 log2 enrichment (interaction score).

And the binding signal (PUM1 PUF domain R4-NNW)?
The binding signal was 4.15 log2 enrichment (interaction score).

Which binding signal (PUM1 PUF domain R5-DHA) does the source give for “GGCUAGAACUAGUGGAUCCCCCGGCGCCCGGCGGCUCGAGCCCGGGUAAGUGUGAAUAGUCUGCAUGCCGCCGGGCGCCAUGCCUGCAGGUCGACUCUAGAAAACAUG” here?
Its binding signal is 2.38 log2 enrichment (interaction score).

With “GGCUAGAACUAGUGGAUCCCCCGGCGCCCGGCGGCUCGAGCCCGGGUAAGUGUCAAUAGUCUGCAUGCCGCCGGGCGCCAUGCCUGCAGGUCGACUCUAGAAAACAUG” as the sequence, how does the binding signal (PUM1 PUF domain R5-AKR) read?
Its binding signal is 5.56 log2 enrichment (interaction score).

With “GGCUAGAACUAGUGGAUCCCCCGGCGCCCGGCGGCUCGAGCCCGGGUAAGCGUAAAUAGUCUGCAUGCCGCCGGGCGCCAUGCCUGCAGGUCGACUCUAGAAAACAUG” as the sequence, how does the binding signal (PUM1 PUF domain R8-RNR) read?
Its binding signal is 2.37 log2 enrichment (interaction score).

And the binding signal (PUM1 PUF domain R8-RFG)?
The binding signal was 6.69 log2 enrichment (interaction score).

What about the binding signal (PUM1 PUF domain R8-PFW) of the same sequence?
Its binding signal is 3.6 log2 enrichment (interaction score).

What about the binding signal (PUM1 PUF domain R8-THR) of the same sequence?
Its binding signal is 3.22 log2 enrichment (interaction score).

How did the binding signal (PUM1 PUF domain R6-VFA) turn out when “GGCUAGAACUAGUGGAUCCCCCGGCGCCCGGCGGCUCGAGCCCGGGUAAGUGUAAAUAGUCUGCAUGCCGCCGGGCGCCAUGCCUGCAGGUCGACUCUAGAAAACAUG” was run?
The binding signal was 2.89 log2 enrichment (interaction score).

What about the binding signal (PUM1 PUF domain R4-HRG) of the same sequence?
Its binding signal is 3.06 log2 enrichment (interaction score).

And the binding signal (PUM1 PUF domain R8-RNR)?
The binding signal was 0.57 log2 enrichment (interaction score).

What about the binding signal (PUM1 PUF domain R8-RFG) of the same sequence?
Its binding signal is 4.85 log2 enrichment (interaction score).

And the binding signal (PUM1 PUF domain R8-THR)?
The binding signal was 2.7 log2 enrichment (interaction score).

“GGCUAGAACUAGUGGAUCCCCCGGCGCCCGGCGGCUCGAGCCCGGGUAAGUGUAUAUAGUCUGCAUGCCGCCGGGCGCCAUGCCUGCAGGUCGACUCUAGAAAACAUG” was tested. Which binding signal (PUM1 PUF domain R4-HRG) did it give?
The binding signal was 2.71 log2 enrichment (interaction score).

From publication PMC8384837, “Expanding the binding specificity for RNA recognition by a PUF domain”
